From PubChem BioAssay
An excerpt weighted towards active compounds, which were near 3.3% of everything screened.
Mcl1-Noxa inh – Mcl-1/Noxa interaction inhibition; inhibition, % at 21.7 µM; AID 1022; TR-FRET Mcl-1/Noxa peptide binding, 2 h; actives 1.5% (n = 220,000);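 active = compounds that cut the protein-peptide binding signal by more than 50% relative to plate controls in a single-dose test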;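 also: His-tagged Mcl-1 with rhodamine Noxa BH3 peptide and terbium anti-His antibody; 0% = Mcl-1 plus Noxa peptide wells and 100% = peptide-only wells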
Mcl1 Bid PPI – Mcl-1/Bid interaction inhibition; Q07820; TR-FRET Mcl-1/Bid-Dy647 peptide binding, 1536-well; inhibition, % at 21.7 µM; actives 0.97% (n = 220,000);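 active = compounds that cut the binding signal by more than half at the single screening dose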;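 also: His-tagged Mcl-1 with europium anti-His antibody binding Bid BH3 peptide; 0% = Mcl-1 plus peptide wells and 100% = peptide-only wells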
eIF4E 4G PPI – inhibitors of eIF4E and eIF4G interaction in translation initiation | actives 0.37% (n = 220,000) | P63073+Q04637 | TR-FRET eIF4E-eIF4GI(517-606) binding, 2 h | inhibition, % at 21.7 µM;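 also: 0% = full FRET control wells and 100% = background wells lacking eIF4GI fragment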
14-3-3 Bad PPI – disrupts binding of bovine 14-3-3 zeta to phospho-Bad peptide. P63103. TR-FRET 14-3-3zeta/Dy647-pBad peptide displacement, 1 h. inhibition, % at 21.7 µM. actives 0.71% (n = 220,000). AID 781;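 active = inhibition above about 70%, limit read from the data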;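 also: 0% = full 14-3-3 plus peptide FRET controls and 100% = background without 14-3-3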
Target sequence (P63103 whole entry, looked up): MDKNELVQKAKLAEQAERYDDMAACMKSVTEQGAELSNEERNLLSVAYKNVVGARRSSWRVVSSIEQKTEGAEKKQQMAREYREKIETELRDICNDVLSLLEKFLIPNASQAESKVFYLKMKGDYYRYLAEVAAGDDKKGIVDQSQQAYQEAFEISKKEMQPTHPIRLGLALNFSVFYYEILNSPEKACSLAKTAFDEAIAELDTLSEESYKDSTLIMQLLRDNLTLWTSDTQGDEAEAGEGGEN
p47phox inh – blocks human p47phox regulatory protein of NADPH oxidases; P14598; p47phox/p22phox peptide binding, fluorescence polarization, 2 h; inhibition, % at 24.7 µM; actives 0.53% (n = 220,000);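 also: 0% = p47phox with labelled peptide and 100% = labelled peptide alone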
Target sequence (P14598 whole entry, looked up): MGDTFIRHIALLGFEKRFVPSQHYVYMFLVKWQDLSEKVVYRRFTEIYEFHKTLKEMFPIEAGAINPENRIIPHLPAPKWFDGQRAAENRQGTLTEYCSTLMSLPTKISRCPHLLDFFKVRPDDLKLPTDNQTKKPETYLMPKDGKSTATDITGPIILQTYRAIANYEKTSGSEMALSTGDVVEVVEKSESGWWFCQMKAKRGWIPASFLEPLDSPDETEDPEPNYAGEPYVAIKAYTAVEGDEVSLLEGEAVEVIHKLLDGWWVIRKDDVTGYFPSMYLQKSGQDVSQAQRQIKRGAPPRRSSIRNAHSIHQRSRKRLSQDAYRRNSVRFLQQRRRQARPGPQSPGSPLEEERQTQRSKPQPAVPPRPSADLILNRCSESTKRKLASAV
Mcl-1 Bim block – inhibitors of Bim-Mcl-1 interaction, human. Q07820. Bead-based flow cytometry, Bim peptide-Mcl-1 binding. inhibition, % at 10 µM. actives 0.1% (n = 190,000). AID 1009; in the data active = inhibition above about 40%;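 also: 0% = no compound tracer wells and 100% = peptide blocker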
Numbers without * were called inactive; . = no result given; [ ] = another dose, or the depositor's remark.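 The calls were made as follows, unless noted: active = inhibition above about 30% (limit read from the data); inactive = the rest.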

SMILES	Mcl1-Noxa inh	Mcl1 Bid PPI	eIF4E 4G PPI	14-3-3 Bad PPI	p47phox inh	Mcl-1 Bim block
Cc1ccc(-n2c(SCC(=O)NCc3ccco3)nc3sc4c(c3c2=O)CC(C)(C)SC4)cc1	-85.4	88.7*	-21.2	-25.2	-14.0	2.0
O=c1c2ccccc2nc2n1CCC2	40.8	96.0*	93.8*	93.7*	1.8	-3.0
O=C(N/N=C/c1ccc(Cl)c([N+](=O)[O-])c1)c1cc(-c2ccc3c4c(cccc24)CC3)n[nH]1	64.2*	22.8	4.1	22.9	3.6	.
O=C(CSc1ncn[nH]1)Nc1cc(S(=O)(=O)N2CCCC2)ccc1Cl	18.9	-16.6	-0.1	-10.0	2.2	-2.0
COc1ccc(CCNC(=O)CN(c2ccc(OC)c(OC)c2)S(C)(=O)=O)cc1	75.1*	-18.7	1.8	-1.9	7.5	-4.0
COc1ccc(/C=C2\SC(=O)N(CC(=O)NNC(=O)c3ccccc3O)C2=O)cc1	52.6*	48.4	8.0	62.0	14.6	-2.0
Nc1c(C2=NCCO2)nnn1Cc1ccccc1	-4.1	12.9	-7.8	2.9	43.7*	-3.0
COc1cc2ccccc2cc1C(=O)NCC(c1cccs1)N(C)C (centres undefined)	3.4	-15.6	6.3	-14.4	-3.6	0.0
C[n+]1cccc(C2C(C#N)=C(N)Oc3c2ccc2ccccc32)c1 (centres undefined)	-1.5	-23.3	2.8	6.7	-17.5	.
O=C(CC1NCCNC1=O)Nc1cccc([N+](=O)[O-])c1 (centres undefined)	14.6	-23.2	-3.9	3.2	3.8	58.0*
Clc1ccc(Cl)c(-c2nn3c(COc4ccccc4)nnc3s2)c1	-0.7	16.7	33.6*[fluorescence artefact?]	7.0	-4.4	3.0
COc1cc(/C(C)=N\NC(=O)CSc2nc3ccccc3n2C)ccc1O	-84.5	-39.8	0.8	-1.3	1.2	.
CCc1nc(SCC(=O)Nc2ccc(N(C)C)cc2)c2ccccc2n1	41.9	-60.6	9.2	-4.1	-0.3	.
CCOc1ccc(OCC)c2sc(C)nc12	1.6	-5.2	14.0	2.6	59.4*	1.0
CC(=O)CC1=NC(C)(C)Cc2ccccc21	-2.9	-39.2	-2.8	-12.1	-5.2	2.0
O=C(Nc1ccc2c(c1)C(=O)NC2=O)c1ccc2ncsc2c1	-3.4	-12.1	-3.2	5.2	-22.0	1.0
O=[N+]([O-])C1=CC=C2C(=NC3(CCCCC3)N2O)C1=NC1CCCCC1	11.7	-37.3	13.2	-8.3	48.4*	5.0
Cc1cc(=O)oc2cc(OCC(=O)N/N=C/c3ccccc3[N+](=O)[O-])ccc12	50.2	63.4*	0.6	63.6	27.2	1.0
CCOC(=O)C1(C(=O)OCC)C(c2ccccc2)CC(O)N1C(C)=O (centres undefined)	-7.5	-17.3	2.8	91.7*	-12.7	-3.0
COc1cc(NC2c3ccccc3C(=O)N2Cc2ccc3c(c2)OCO3)cc(OC)c1 (centres undefined)	16.9	-19.4	0.5	0.9	-1.2	.
COc1ccc(NC(C)C(=O)Nc2ccc(C(C)(C)C)cc2)cc1Cl (centres undefined)	10.2	3.0	3.8	9.8	-1.4	0.0
C/C(=N\NC(=O)c1ccc(NS(=O)(=O)c2cccs2)cc1)c1ccc2c(c1)OCO2	27.5	-22.3	4.4	7.1	-14.8	-1.0
CC(C)n1c(=S)[nH]c2c1c(=O)[nH]c(=O)n2C	54.4*	-39.4	22.9	-0.1	12.9	-3.0
Cc1ccc(N=C2NC(=O)/C(=C\c3cccs3)S2)cc1C	26.3	-13.3	-6.8	1.4	-10.2	-4.0
CN(C)/C=N/c1c(C#N)cnn1-c1ccc(C(F)(F)F)cn1	-13.6	-41.2	-3.1	-2.8	155.3*	-5.0
SMILES	Mcl1-Noxa inh	Mcl1 Bid PPI	eIF4E 4G PPI	14-3-3 Bad PPI	p47phox inh	Mcl-1 Bim block
COc1ccc(NC(=O)NCCCN2CCN(c3ccccc3F)CC2)cc1	56.0*	-20.1	-3.4	-8.8	-1.4	.
CCOC(=O)N1CCN(C(=O)c2ccc(OC(C)=O)cc2)CC1	10.1	-3.0	-1.0	4.0	-2.1	0.0
C/C(N)=C(/C#N)C(=O)COC(=O)c1ccc(NC(N)=O)cc1	-9.3	-22.7	-19.1	3.8	-14.2	.
CCOC(=O)c1cnc(SC)nc1N	3.2	-10.4	-0.2	-3.8	109.4*	0.0
Clc1cccc2sc(N3CCCCC3)nc12	-3.9	-6.6	-0.1	-12.6	-1.7	0.0
COc1ccc(/C=C(\C#N)C(=O)NCCc2ccccc2)cc1OCc1ccccc1	21.7	-14.3	-33.1	13.2	1.9	-1.0
O=[N+]([O-])c1ccc(-c2cn(-c3ccccc3)c(=S)[nH]2)cc1	33.8	-16.7	2.0	-1.7	-5.7	-7.0
O=C1CC(C(=O)N(c2ccccc2)C(C(=O)NC2CCCC2)c2ccncc2)CS1 (centres undefined)	10.5	-4.6	0.8	-9.9	5.5	0.0
Cc1cccc(NC(=O)CSc2c3c(nc4ccccc24)CCC3)n1	0.8	-15.5	-0.3	-6.7	-5.3	-1.0
O=C(NN=C1C2CC3CC1CC(Cl)(C3)C2)c1ccccn1	67.4*	10.0	2.1	8.8	-5.9	-1.0
O=C(NC1CCCC1)c1ncn[nH]1	-8.4	-14.2	11.9	-18.5	-10.2	-6.0
COc1ccc(NC(=O)c2cc3cccc(OC)c3oc2=Nc2ccc(C(=O)O)cc2)cc1OC	76.8*	-51.1	-0.2	50.5	-8.7	-2.0
c1ccc(OCc2nnc3sc(-c4cccs4)nn23)cc1	0.6	16.6	27.0	19.6	-8.3	-12.0
Cc1ccc(C(=O)CSc2ncnc3sc4c(c23)CCCC4)cc1	-37.9	-7.8	32.7*	-5.8	-2.5	-3.0
CCOc1ccc(C(=O)Nc2cc(-c3nc4ccccc4[nH]3)ccc2C)cc1[N+](=O)[O-]	3.1	-5.3	5.2	75.4*	-21.3	-2.0
COc1cc(/C=N/Nc2ccccc2C(F)(F)F)ccc1O	47.2	-26.2	0.9	-2.1	-2.0	-1.0
CC(=O)Nc1ccc(S(=O)(=O)Nc2nc3ccccc3nc2Nc2ccc(N)cc2)cc1	58.0*	-144.7	-3.7	0.4	-2.5	.
c1ccc(-c2nc(NCc3cccnc3)c3oc4ccccc4c3n2)cc1	36.1	63.3*	-5.7	81.5*	-45.1	-1.0
CCOC(=O)CSc1nn(C)c(=S)s1	-6.8	56.9*	3.1	48.9	-10.6	1.0
COc1cc(/C=N/NC(N)=O)cc([N+](=O)[O-])c1O	52.2*	-11.1	3.5	12.4	-0.4	5.0
N=C1/C(=C/c2cccn2Cc2ccc(Cl)cc2)C(=O)N=C2SC=CN12	35.7	53.7*	6.9	24.9	21.7	-1.0
Cc1ccnc(N/C=C(/NC(=O)c2ccccc2)C(=O)N/N=C\c2ccc(Cl)cc2)n1	13.7	-29.9	-8.0	1.3	-9.6	.
